Compounds with a hit are over-represented: about 0.9% of the library has one in this group of screens.
SSB-PriA inh: K. pneumoniae PriA-SSBct interaction inhibition; AlphaScreen SSBct-PriA binding, biotinylated peptide; hit rate 0.6% among 430,000; inhibition, % at 33 µM; in the data active = inhibition mostly above about 37%, no sharp cut-off; inactive = mostly below about 20%;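 also: plate controls were negative control peptide for no effect and reference peptide for full effect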
MazEF act: MazEF (E. coli) toxin RNase activation. FAM/BHQ RNA-DNA oligo cleavage fluorescence, 5 h. activation, % at 20 µM. hit rate 0.32% among 350,000. AID 504720; in the data active = activation above about 50%
Target sequence (P0AE70 whole entry, looked up): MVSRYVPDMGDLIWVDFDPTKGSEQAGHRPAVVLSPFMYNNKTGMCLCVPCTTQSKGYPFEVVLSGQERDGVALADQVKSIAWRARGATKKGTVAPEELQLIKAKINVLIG
SARS 3CLpro inh: SARS-CoV 3CLpro protease inhibition | P0C6X7 | recombinant SARS-CoV 3CLpro, quenched FRET peptide cleavage | inhibition, % at 6 µM | hit rate 0.14% among 290,000 | AID 1706; in the data active = inhibition above about 12%
Y pestis TopoI: inhibitors of Yersinia pestis topoisomerase I; hit rate 0.064% among 360,000; AID 504884; Y. pestis Topo-I cleavage product accumulation, plate reader; activity, % at 10 µM; in the data active = activity above about 50%, passing the limit was not always enough
Active calls of the source: *; i = inactive; . = no result given; + = active, no number; ! = not confirmed by another sample.

SMILES	SSB-PriA inh	MazEF act	SARS 3CLpro inh	Y pestis TopoI
O=C(CCc1ccccc1F)N(Cc1ccsc1)Cc1ccco1	-6	.	.	.
O=C(NC1CCN(Cc2ccccc2)CC1)c1ccc2c(c1)OCCCO2	-4	2	6	70*
C=CCN=c1scc(-c2ccc(Br)s2)n1/N=C/c1ccccn1	i	.	.	.
O=C(COc1ccc(-n2cccn2)nn1)N1CCN(c2ncccn2)CC1	-16	.	.	.
COc1cc2c3nnc(-c4ccccc4)c-3cn(Cc3ccccc3F)c2cc1OC	10	734*	-8	.
Cn1cccc1/C=C1\Cc2ccccc2C1=O	-1	-12	-5	5
CN(C)c1ccc(/C=N/N(CCC#N)C2=NS(=O)(=O)c3ccccc32)cc1	.	140*	-2	9
CCCOc1cc(Nc2ccc(NS(=O)(=O)c3ccccc3F)cc2)nc(C)n1	-6	.	.	.
Cn1cccc1/C=C1\CC(C(C)(C)C)C/C(=C\c2cccn2C)C1=O (configuration not stated)	6	108*	2	0
Cc1csc(C(=O)NCc2nn(CCN3CCCC3)c(=O)c3ccccc23)c1	45*	.	.	.
COc1ccc(NC(=O)CSc2nccn2-c2cccc(C(=O)NCc3ccco3)c2)c(OC)c1	16	.	.	.
CC(=O)NC1C(=O)N(CCN2CCOCC2)c2ccc(Cl)cc21 (configuration not stated)	-9	2	13*	-3
Cc1cc(=O)[nH]c(NN=C/C=C/c2ccccc2)n1	-7	.	.	.
COc1ccc(C)cc1Nc1n[n+](-c2ccccc2)c(-c2cc([N+](=O)[O-])cc(OC)c2O)s1	2	445*	-4	-15
COc1ccc(C)c2sc(N(CCCN(C)C)C(=O)c3ccc(S(=O)(=O)N4CCc5ccccc5C4)cc3)nc12	47*!	-37	.	-17
C=CCN1C(=O)C(C)(C)COc2ccc(NS(=O)(=O)c3ccc(OC)c(Cl)c3)cc21	9	.	.	.
Cc1ccc(-c2cc(-c3ccccc3)nc(N)c2C#N)o1	-6	83*	5	6
Cc1c(Cl)cccc1NC(=O)CSC1=C(C#N)[C@H](c2ccc(OCc3ccccc3)cc2)CC(=O)N1	-10	.	.	.
O=C(Oc1c(CN2CCOCC2)cc(Cl)c2cccnc12)c1ccco1	101*	.	.	.
CCC(=O)NN=c1sc2ccccc2n1C	-18	.	.	.
O=C(NN=Cc1ccc(Br)s1)Nc1ccccc1	0	.	.	.
CCCCN1C(=O)/C(=C/C=C2\SCCN2C)SC1=S	39	530*	3	-5
COc1ccc(-c2c(C#Cc3ccc(N(C)C)cc3)c3ccccc3n2C)cc1	78*	4	.	-15
COc1ccccc1C(=O)NC(=O)COC(=O)Cc1n[nH]c(=O)c2ccccc12	-2	4	.	3
COCCCn1c(=O)/c(=C\c2ccccc2OC(F)F)s/c1=C(/C#N)C(=O)NC(C)C	.	303*	4	-8
SMILES	SSB-PriA inh	MazEF act	SARS 3CLpro inh	Y pestis TopoI
COc1cc(C)c(Cl)cc1S(=O)(=O)Nc1ccc(Nc2nc(C)cc(Nc3ccc(C)cc3)n2)cc1	-9	.	.	.
O=C(/C=C/c1ccc(-c2cccc([N+](=O)[O-])c2)o1)N1CCOCC1	-9	7	0	-3
Cc1ccc(S(=O)(=O)Nc2nccs2)cc1[N+](=O)[O-]	-3	-10	1	2
NC(=O)NC(=O)Nc1ccccc1Cl	-21	7	-1	9
CCN(CC)c1ccc(-c2c(C#N)c(N)nc(OC)c2C#N)cc1	-6	75*	3	-6
CCCC(=O)NCCc1ccc2c(c1)CCCN2CCC	28	.	.	.
CCOC(=O)c1c(NC(=O)c2noc(C)c2[N+](=O)[O-])sc(C(C)=O)c1C	59*	2	1	-3
O=C(CNC(=O)OCc1ccccc1)Nc1nc2c(s1)C(=O)NCCC2	-2	.	.	.
Cc1cc(OC2CCN(C(=O)C3(c4ccccc4)CCOCC3)CC2)cc(=O)o1	23*	.	.	.
c1ccc(CCNCc2cccnc2)cc1	-6	11	-2	4
CCN(CC)CCN(C(=O)c1ccc(C(=O)c2ccccc2)cc1)c1nc2c(OC)ccc(OC)c2s1	49*	.	.	.
O=S(=O)(NCC(O)c1csc2ccccc12)c1ccc(OC(F)(F)F)cc1 (configuration not stated)	-8	.	.	.
Oc1ccc(N=Nc2nc(-c3ccccc3)c(-c3ccccc3)[nH]2)cc1	68	126*	-7	-28
O=c1oc2c3c4c(cc2s1)CCCN4CCC3	52*	-9	-4	-4
C/C(=N\NC(=S)Nc1cccc(C)c1)c1cc2ccccc2o1	.	12	1	25

Screening results deposited in PubChem by several laboratories.
